Measured values from PubChem BioAssay (NCI).
Compounds without any hit were thinned out: in the full panel of roughly 83,000, 20% have a hit.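 Interpretation: 100, growth as untreated; towards 0, rising growth inhibition; 0, no net growth; 0 to -100, cell death. Compounds scoring below 10 were considered active.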

Tests used:
Assay in all cases: NCI-60 one-dose screen, 48 h (100 = growth as untreated, 0 = no growth, -100 = all killed)
Conditions in all cases: 10 µM unless noted
[1] = tested on: NCI-H23 lung
[2] = tested on: NCI-H226 lung
[3] = tested on: HOP-62 NSCLC
[4] = tested on: NCI-H460 lung
[5] = tested on: HOP-92 NSCLC
[6] = tested on: NCI-H522 lung
[7] = tested on: A549/ATCC NSCLC
[8] = tested on: 786-0 renal
[9] = tested on: COLO 205 colon
[10] = tested on: DU-145 prostate
[11] = tested on: K-562 leukemia
[12] = tested on: MALME-3M melanoma
[13] = tested on: RXF 393 renal
[14] = tested on: SF-268 CNS
[15] = tested on: SF-295 CNS
[16] = tested on: SF-539 CNS
[17] = tested on: UACC-257 melanoma
[18] = tested on: M14 melanoma
[19] = tested on: MDA-MB-231 breast

Measured: growth

CN1Cc2c(cc(CN3CCCCC3)n2C)C(c2ccc(Br)cc2)C1 (stereo not drawn)
inactive: [1] 84.6% | [2] 90.7% | [3] 91.1% | [4] 96.9% | [5] 53.9% | [6] 90.5% | [7] 93.8% | [8] 66.5% | [9] 83.1% | [10] 96.5% | [11] 34.9% | [12] 22.8% | [13] 74.8% | [14] 92.6% | [15] 81.3% | [16] 76.1% | [17] 13.4% | [18] 14.1%

O=c1c2cccc3c(Nc4ccccn4)ccc(c32)c2nc3ccccc3n12
inactive: [1] 60.6% | [2] 69.7% | [3] 67.8% | [4] 52.7% | [5] 54.9% | [6] 56.6% | [7] 70.9% | [8] 88.4% | [9] 71% | [10] 91.8% | [11] 46.5% | [12] 86.3% | [19] 70.6% | [13] 108% | [14] 87.2% | [16] 85.7% | [18] 91%

COc1ccc2[nH]c(=O)c(/C=C/C(=O)c3ccc(Nc4nccc(-c5ccc6ccccc6c5)n4)cc3)cc2c1
inactive: [1] 104% | [2] 96.6% | [3] 102% | [4] 102% | [5] 81.8% | [6] 99.5% | [7] 97.3% | [8] 93.5% | [9] 104% | [10] 99.9% | [12] 101% | [19] 96.2% | [13] 102% | [14] 94.9% | [15] 101% | [16] 101% | [17] 95.2% | [18] 101%
